Screening results from PubChem BioAssay.
CYP2C9 activ = CYP2C9 (human) activation; activation factor at 5 µM; recombinant CYP2C9, luciferin-H conversion, luminescence; active compounds read high; factor 1 = untreated enzyme, 0 = blocked; actives 1.4% (n = 96,000); P11712;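 active = activation factor of 2 or more for CYP2C9 at a 5 µM dose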;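 also: 0 = sulfaphenazole-blocked wells and 1 = vehicle-only wells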
CYP2C9 inh = human CYP2C9 inhibition; CYP2C9 Supersomes, luciferin-H conversion, luminescence; actives 20% (n = 96,000); P11712; inhibition, % at 5 µM;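 active = blocking of liver enzyme CYP2C9 beyond about 50% at 5 µM, limit read from the data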
Cav32 inh = blocks human Cav3.2 T-type calcium channel. B-score at 10 µM. O95180. AID 449739. Cav3.2-expressing cells, Fluo-4 calcium fluorescence FDSS; active compounds read low. actives 4% (n = 100,000);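 active = single-dose well whose peak fluorescence ratio is a statistical outlier from its plate by either plate-standardised score or position-corrected B-score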
CYP2C19 inh = inhibitors of human CYP2C19 | P33261 | AID 778 | CYP2C19 Supersomes, luciferin-H EGE luminescence, 30 min | inhibition, % at 5 µM | actives 21% (n = 96,000);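 active = CYP2C19 inhibition above a set limit at 5 µM in the primary screen, cut at about 50% in these data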;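 also: plate controls were negative control wells for no effect and 2.5 mM tranylcypromine positive control for full effect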
CYP2C19 act = cytochrome P450 2C19 (human) activation | P33261 | recombinant CYP2C19, luciferin-H EGE luminescence; active compounds read high; 0 = fully inhibited enzyme, 1 = untreated enzyme | activation factor at 5 µM | 96,000 tested, under 10 active | AID 1025;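 active = activation factor of at least 2 at 5 µM in the primary screen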;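 also: 0 = wells with 2.5 mM tranylcypromine and 1 = vehicle-only wells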
* = called active by the depositor; . = no result shown. Hits are enriched below; roughly 27% of the tested compounds scored in any of these assays.

SMILES	CYP2C9 activ	CYP2C9 inh	Cav32 inh	CYP2C19 inh	CYP2C19 act
Cc1cc(C)c2[nH]c(=O)c(CN(CC3CCCO3)C(=O)C3CCCO3)cc2c1 (stereo not drawn)	1.1	-8.5	0.311	-1.8	1
O=C1CC(N2CCN(c3cccc(C(F)(F)F)c3)CC2)C(=O)N1c1ccc(F)cc1 (stereo not drawn)	0.8	19.9	-0.557	11.0	0.9
CC(=O)Oc1cc2c(C(=O)NCc3ccncc3)c(C)oc2c2ccccc12	.	.	0.803	.	.
CC(C)c1ccc(C2C(C#N)=C(N)N3C(=C2C#N)Sc2ccccc23)cc1 (stereo not drawn)	0.8	21.0	-1.4	66.7*	0.3
O=C(CSc1nc(C2CC2)nc2ccccc12)N1c2ccccc2Sc2ccc(C(F)(F)F)cc21	0.1	92.3*	-1.81	10.7	0.9
Cc1ccc(CCNC(=O)C2CCCN(S(=O)(=O)c3cccc4nsnc34)C2)cc1 (stereo not drawn)	0.9	10.8	0.398	24.1	0.8
COc1cc(/C=C(\C#N)c2nc3ccc(C)cc3[nH]2)c([N+](=O)[O-])cc1OC	0.6	36.8	-1.19	31.1	0.7
CCc1c(C)sc(NC(=O)OC)c1C(N)=O	1	-2.4	0.249	2.9	1
COc1cc(C)nc(Oc2ccc(OCCOc3ccc(C)cc3)nn2)n1	0.5	47.5	-1.45	35.2	0.6
Nc1ccccc1-c1nc2ccccc2[nH]1	0.4	56.2*	0.421	47.2	0.5
CC(NC(=O)CCSc1nc(-c2ccc3c(c2)OCO3)cc(C(F)(F)F)n1)c1ccccc1 (stereo not drawn)	0.2	83.4*	-5.24*	80.7*	0.2
CN(C(=O)COC(=O)c1ccccc1Nc1ccccc1)C1CCS(=O)(=O)C1 (stereo not drawn)	0.9	9.8	0.0607	19.2	0.8
COc1cccc(NC(=O)CCCOc2cc(=O)n(C)c3ccccc23)c1	0.8	15.1	0.251	64.3*	0.4
COCC(C)n1c(C)cc(C(=O)CN2C(=O)NC(Cc3c[nH]c4ccccc34)C2=O)c1C (stereo not drawn)	0.5	46.1	-0.763	40.7	0.6
Cc1ccc(-c2cc(-c3ccccc3)c3c(N)c(S(C)(=O)=O)sc3n2)cc1	0.4	57.7*	-0.292	28.6	0.7
COc1cccc2cc(C(=O)NCc3ccco3)c(=Nc3ccc(C(=O)O)cc3)oc12	0.9	14.0	-1.99	12.4	0.9
Cc1cccc(N2CCN(C(=O)c3cc4n(n3)C(C(F)(F)F)CC(c3ccco3)N4)CC2)c1C (stereo not drawn)	0.1	88.1*	0.19	0.6	1
Cc1cc(C)n(C(=O)Cc2cn3ccsc3n2)n1	1	4.8	0.0656	16.4	0.8
COCC(C)NC(=O)COc1ccc(Cl)cc1Cl (stereo not drawn)	.	.	2.05	.	.
COc1ccccc1[C@@H]1C(c2cccc(Cl)c2)=NN(c2ccc(Br)cc2)[C@H]1C(=O)N1CCOC1=O	.	.	0.139	.	.
Cc1ccc(OCCCC(=O)Nc2nncs2)cc1	0.3	74.3*	0.0168	88.2*	0.1
O=C(NCc1cccs1)C1CCCCC1	0.9	12.2	0.0952	50.6*	0.5
COc1ccc(C)c(S(=O)(=O)Nc2ccc(OCC(=O)O)cc2)c1	1.2	-16.6	0.0865	-10.4	1.1
Cc1cc(C(=O)CSc2nnnn2C)c(C)n1CCc1ccc(Cl)cc1	0.9	8.9	0.116	22.4	0.8
COc1ccc(OCc2nn3c(-c4ccco4)nnc3s2)cc1	0.4	59.3*	-0.596	57.0*	0.4
SMILES	CYP2C9 activ	CYP2C9 inh	Cav32 inh	CYP2C19 inh	CYP2C19 act
C=C(C)CSc1nc(C)c(Cc2ccccc2)c(=O)[nH]1	0.8	23.1	-3.26	49.1	0.5
C#CCCOC(=O)N1C2=NC(C(=O)OC)=C(C(=O)OC)[C@@H]3N(CC=C)c4ccccc4[C@]23C[C@H]1C(=O)OC	.	.	1.07	.	.
COCCCNC(=O)CC(NS(=O)(=O)c1ccc(Cl)cc1)c1ccco1 (stereo not drawn)	0.5	51.8*	0.106	60.8*	0.4
Cc1c(NC(=O)C(CC(=O)O)NCc2ccco2)c(=O)n(-c2ccccc2)n1C (stereo not drawn)	.	.	0.964	.	.
CCOC(=O)C1=C(N)n2c(s/c(=C\c3cccnc3)c2=O)=C(C(=O)OCC)C1c1cccnc1 (stereo not drawn)	0.3	69.6*	.	62.7*	0.4
FC(F)(F)c1nnc2c(Sc3ccccc3)nc3ccc(Cl)cc3n12	0.7	25.9	0.164	50.5*	0.5
COc1ccc(CCNC(=O)Cc2ccc(OCc3ccccc3)c(OC)c2[N+](=O)[O-])cc1OCc1ccccc1	0.1	90.5*	.	74.4*	0.3
CCN(CC)C(c1ccc(F)cc1)c1nnnn1C1CCCCC1 (stereo not drawn)	1	-3.9	-5.02*	38.4	0.6
COCC(=O)Nc1nc(-c2ccccc2)c(C)s1	0.8	17.6	0.19	51.7*	0.5
CC1=C(C(=O)NC(C)C)C2(CCC(C)CC2)OC1=O (stereo not drawn)	.	.	0.184	.	.
CCOC(=O)Cn1c(=O)oc2cc(S(=O)(=O)Nc3cccc(C)c3)ccc21	0.5	54.0*	-1.71	50.5*	0.5
CCOC(=O)C1CCCN(C(=O)c2ccc(CS(=O)(=O)c3ccc(C)cc3)o2)C1 (stereo not drawn)	0.2	83.1*	0.203	11.4	0.9
O=C(Cn1cnc2ccccc2c1=O)N1CCN(Cc2ccccc2)CC1	1	3.3	0.129	-5.4	1.1
CCOC(=O)N1CCN(CC(=O)Nc2c(C(=O)OC)[nH]c3ccc(Cl)cc23)CC1	0.7	27.4	.	25.8	0.7
C=CCn1c(SCC(=O)N2CCCC2)nc2scc(-c3cccs3)c2c1=O	1.1	-6.1	.	10.3	0.9
CC1=C(C(=O)OCCOC(C)C)C(c2cc3c(cc2Br)OCO3)CC(=O)N1 (stereo not drawn)	0.3	65.3*	0.635	79.7*	0.2
Cn1ccnc1C(O)(c1nnc(-c2ccccc2)o1)C(F)(F)F (stereo not drawn)	1	-3.6	-0.162	-8.0	1.1
COc1ccc(S(=O)(=O)Nc2ccccc2SC)cc1C	2*	-104.3	.	98.7*	0
Cc1cc(C)n(-c2ccc(C(=O)OCC(=O)Nc3ccc(S(=O)(=O)N4CCOCC4)cc3)cc2)n1	0.3	71.2*	-0.144	87.9*	0.1
COC(=O)C1(CC2CC(c3ccccc3)=NO2)CCN(C(=O)OC(C)(C)C)CC1 (stereo not drawn)	.	.	-2.5	.	.
COc1ccc(CNc2oc(COc3ccccc3)nc2C#N)cc1	0.3	66.3*	.	52.7*	0.5
C=CCn1c(SCc2nc(N)nc(N3CCCCC3)n2)nnc1-c1ccco1	0.9	13.0	1.33	58.8*	0.4
CCOC(=O)c1cccc(NC(=O)C2CCCN2S(=O)(=O)c2cccc3cccnc23)c1 (stereo not drawn)	0.1	91.1*	-0.629	33.5	0.7
O=C(CCCn1c(=S)[nH]c2ccccc2c1=O)N1CCN(c2cccc(Cl)c2)CC1	1	-2.6	-0.12	-11.7	1.1
O=C(c1cc(-c2ccco2)on1)N1CCCc2ccccc21	2.5*	-154.7	-0.106	19.6	0.8
